An excerpt weighted towards active compounds, which were near 17% of everything screened.
TGFb inhibitor: blocks TGF-b signaling; HepG2 CAGA-GFP TGF-b/SMAD3 reporter, GFP fluorescence, 18 h; TGF-beta stimulated, 500 pg/mL final; Potency, µM (top dose mostly 46.1 µM), without a hit: at the highest dose activity, negative = inhibition, most hits filed as inhibitors; 1.2% of 410,000 active; AID 588855; note: % is set by controls: 0 for no effect and ±100 for the full control effect; nearly all actives have a fitted effect of over 65% in size
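Read-out: total well GFP (ex488/em500-530) summed from mean per-cell fluorescence. Cells: HEPG2 CAGA-GFP, 1% FBS DMEM, 18 h at 37 degrees C with 500 pg/mL final TGF-beta. Unstimulated wells served as the full-inhibition control; stimulated DMSO wells = 0%.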
HT1080 IDH1KD tx: kills HT-1080 cells with IDH1 knockdown; HT-1080 IDH1 knockdown viability, ATP luminescence, 48 h; Potency, µM (series often up to 46.1 µM), inactives show top-dose activity, negative = toxicity, hits mostly cytotoxic; 2% of 360,000 active;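 note: 0% = DMSO wells and -100% = cell-free medium wells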
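After a 2 h attachment period, IDH1KD HT-1080 cells took pin-transferred compound for 48 h at 37 °C; ATP-based luminescence after 10 min room-temperature reagent incubation reported viability.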
HT1080NT lethal: kills 2HG-producing HT-1080-NT fibrosarcoma cells | AID 686970 | 1.6% of 360,000 active | HT-1080-NT fibrosarcoma viability, CellTiter-Glo ATP luminescence, 48 h | Potency, µM (highest dose often 46.1 µM), inactives show at the highest dose activity, negative = less viability, hits mostly cytotoxic;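 note: NT is the 2HG producing partner of a matched IDH1 knockdown line; 0% = DMSO-treated cells and -100% = media-only wells without cells; nearly all actives have a fitted effect of over 55% in size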
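Toxicity toward the 2HG-producing NT line was scored as %Activity, normalised to DMSO and no-cell wells, from CellTiter-Glo luminescence after 48 hours' treatment.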
TDP1 cell CPT: growth inhibition of DT40 Tdp1-/-;hTDP1 cells with camptothecin (screen for TDP1 inhibitors); chicken DT40 Tdp1-/-;hTDP1 cells + 20 nM CPT, ATP luminescence, 48 h; 12% of 420,000 active; Potency, µM (doses to about 46.2 µM), for the others: at the highest dose activity change, negative = growth inhibition, most hits filed as inhibitors; note: % is set by controls: 0 for no effect and ±100 for the full control effect; nearly all actives have a fitted effect of over 55% in size
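Cell growth measured by CellTiter-Glo luminescence after a minimum 48 h, 37 C compound exposure with 20 nM CPT in Tdp1-knockout DT40 cells stably expressing hTDP1, seeded 400/well; qHTS titration format.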
DT40 TDP1 no CPT: qHTS for Inhibitors of human tyrosyl-DNA phosphodiesterase 1 (TDP1): qHTS in cells in absence of CPT | DT40 Tdp1-/- hTDP1 cells, no CPT, ATP luminescence, 48 h | Potency, µM (top dose mostly 46.2 µM), for inactives: at the top dose activity change, negative = growth inhibition, hits mostly inhibitors | 15% of 420,000 active; note: % is set by controls: 0 for no effect and ±100 for the full control effect; nearly all actives have a fitted effect of over 55% in size
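Seeded 400 DT40-hTDP1 cells/well (vehicle DMSO, no 20 nM CPT); pinned compounds; ≥48 hr at 37 °C; CellTiter-Glo luminescence as viability measure.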
HepG2 tox-1: counter-screen for TGF-b inhibitors: cytotoxicity in HepG2 cells | HepG2 CAGA-GFP viability, ATP luminescence, 18 h | Potency, µM (series often up to 46.1 µM), for inactives: top-dose activity change, negative = cytotoxicity, most hits filed as cytotoxic | AID 588856 | 0.76% of 410,000 active
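HepG2 CAGA-GFP cells (1000/well, DMEM with 1% FBS) received compound, then TGF-beta at 500 pg/mL final, and were incubated 18 hours at 37 degrees C. Viability was read by CellTiter-Glo luminescence. Media-only wells were set as complete cell-killing and DMSO as no toxicity.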
TGFb CAGA inh: TGF-b pathway inhibition, cherry-pick retest; shares compounds with TGFb inhibitor; HepG2 CAGA-GFP TGF-b reporter, GFP fluorescence, 18 h; cells stimulated with TGF-beta, 500 pg/mL; Potency, µM (titrated, usually from 46.1 µM), for the others: at the top dose activity, negative = inhibition, usual class: inhibitors; 63% of 1,600 active; AID 720534; note: % is set by controls: 0 for no effect and ±100 for the full control effect; nearly all actives have a fitted effect of over 65% in size
HepG2 tox-2: toxic to HepG2 cells in TGF-b counterscreen. Potency, µM (highest dose often 46.1 µM), without a hit: at the highest dose activity, negative = cytotoxicity, actives largely listed as inhibitors. 27% of 1,600 active. HepG2 CAGA-GFP viability, ATP luminescence, 18 h; cells stimulated with TGF-beta, 500 pg/mL. shares compounds with TGFb inhibitor; note: % is set by controls: 0 for no effect and ±100 for the full control effect; nearly all actives have a fitted effect of over 70% in size
TGFb CCL64 inh: TGF-b inhibition, CCL64 orthogonal assay. shares compounds with TGFb inhibitor. 41% of 1,600 active. CCL64 CAGA-GFP reporter, TGF-b stimulated, GFP fluorescence, 18 h. Potency, µM (highest dose often 46.1 µM), without a hit: top-dose activity, negative = inhibition, hits mostly inhibitors; note: nearly all actives have a fitted effect of over 65% in size
TGFb COP inh: blocks TGF-b signaling in HepG2 COP reporter | HepG2 COP-GFP TGF-b reporter, GFP fluorescence, 18 h; cells stimulated by added recombinant TGF-beta | Potency, µM (highest dose often 46.1 µM), for the others: at the top dose activity, negative = inhibition, most hits filed as inhibitors | 3% of 1,600 active | shares compounds with TGFb inhibitor; note: nearly all actives have a fitted effect of over 70% in size
Active calls of the source: *. Calls come from the whole dose curve; as a rule, active = well fitted curve in the direction sought with a large enough effect; inconclusive = small, poorly fitted or top-dose-only effect, or another doubt; inactive = no such curve, though single readings can be large; an effect the other way counts as inactive or inconclusive. Potency is the fitted concentration of half-maximal effect.

For Cc1ccc(NC(=O)c2cc(C(=O)c3cc(Cl)ccc3O)cn(-c3ccc(C)cc3)c2=O)cc1 the results were TGFb inhibitor 7.9µM*, HT1080 IDH1KD tx -7%, HT1080NT lethal -1%, TDP1 cell CPT 18µM*, DT40 TDP1 no CPT 21µM*, HepG2 tox-1 -35%, TGFb CAGA inh inconclusive, HepG2 tox-2 inconclusive, TGFb CCL64 inh inconclusive and TGFb COP inh 2%.
Screening COc1ccc([C@H]2C[C@@H](O)C[C@@H](CCn3cc(-c4ccccc4)nn3)O2)cc1 returned HT1080 IDH1KD tx 12%, HT1080NT lethal 11%, TDP1 cell CPT -21% and DT40 TDP1 no CPT -18%.
For Cc1ccc(C2(c3ccccc3)NC(=O)N(CC(=O)NCc3ccccc3)C2=O)cc1C (stereo unspecified) the results were TGFb inhibitor 11µM*, HT1080 IDH1KD tx -17%, HT1080NT lethal -20%, TDP1 cell CPT inconclusive, DT40 TDP1 no CPT 23µM*, HepG2 tox-1 -28%, TGFb CAGA inh 7.3µM*, HepG2 tox-2 inconclusive, TGFb CCL64 inh inconclusive and TGFb COP inh 42%.
Screening Cc1c(C(=O)N2CCC(C)CC2)oc2ccc(S(=O)(=O)N3CCC4(CC3)OCCO4)cc12 returned TGFb inhibitor -2%, HT1080 IDH1KD tx 0%, HT1080NT lethal 5%, TDP1 cell CPT inconclusive, DT40 TDP1 no CPT inconclusive and HepG2 tox-1 -12%.
`COCCn1c(CN2CCN(C)CC2)nc2c1c(=O)n(C)c(=O)n2C` gave TGFb inhibitor 4%, HT1080 IDH1KD tx 7%, HT1080NT lethal 0%, TDP1 cell CPT 4%, DT40 TDP1 no CPT 0% and HepG2 tox-1 -6%.
For COc1ccc(CCNC(=O)CCCn2nc(C)c3sc4ccccc4c3c2=O)cc1OC the results were TGFb inhibitor inconclusive, TDP1 cell CPT inconclusive, DT40 TDP1 no CPT inconclusive and HepG2 tox-1 -17%.
c1ccc(CCc2nn3c(Cc4ccccc4)nnc3s2)cc1 was read as TGFb inhibitor -6%, HT1080 IDH1KD tx inconclusive, HT1080NT lethal -19%, TDP1 cell CPT inconclusive, DT40 TDP1 no CPT inconclusive and HepG2 tox-1 -22%.
CC12Cc3ccc4ccccc4c3C=C1C[N+](C)(C)C2 (stereo unspecified) was read as TGFb inhibitor 14%, HT1080 IDH1KD tx 2%, HT1080NT lethal 1%, TDP1 cell CPT -7%, DT40 TDP1 no CPT -21% and HepG2 tox-1 -9%.
CCCC(=O)Nc1nc(-c2ccc(OC)cc2)cs1 was read as TGFb inhibitor 0%, HT1080 IDH1KD tx 0%, HT1080NT lethal 6%, TDP1 cell CPT inconclusive, DT40 TDP1 no CPT inconclusive and HepG2 tox-1 1%.
For FC(F)Oc1ccc(NC(=S)NC23CC4CC(CC(C4)C2)C3)cc1 the results were TGFb inhibitor 13µM*, HT1080 IDH1KD tx inconclusive, HT1080NT lethal inconclusive, TDP1 cell CPT inconclusive, DT40 TDP1 no CPT inconclusive, HepG2 tox-1 -24%, TGFb CAGA inh inconclusive, HepG2 tox-2 inconclusive, TGFb CCL64 inh inconclusive and TGFb COP inh 38%.
For Cc1ccc(C(=O)Nc2nnc(S(=O)(=O)N3CCc4ccccc43)s2)cc1 the results were TGFb inhibitor inconclusive, TDP1 cell CPT -24%, DT40 TDP1 no CPT -25% and HepG2 tox-1 -26%.
`Cc1cc(C)nc(S/C=C/C(=O)c2ccccc2F)n1` gave TGFb inhibitor 3.5µM*, HT1080 IDH1KD tx 2.9µM*, HT1080NT lethal 3.7µM*, TDP1 cell CPT 2.1µM*, DT40 TDP1 no CPT 3.7µM*, HepG2 tox-1 -7%, TGFb CAGA inh 1.8µM*, HepG2 tox-2 21µM*, TGFb CCL64 inh 6.5µM* and TGFb COP inh inconclusive.
`COc1cc(=O)n2c(c1C(=O)N(C)Cc1nccs1)CCN(Cc1cc3ccccc3s1)CC2` gave TDP1 cell CPT -107% and DT40 TDP1 no CPT inconclusive.
For CC(C)(C)c1cc(-n2ccnc2)n2ncc(-c3ccc(Cl)cc3)c2n1 the results were TGFb inhibitor -1%, HT1080 IDH1KD tx 3%, HT1080NT lethal -1%, TDP1 cell CPT inconclusive, DT40 TDP1 no CPT inconclusive and HepG2 tox-1 0%.
`Cc1cccc(NC(=O)CSc2nnc(-c3cc(C)[nH]n3)n2N)c1` gave TGFb inhibitor 3%, HT1080 IDH1KD tx 6%, HT1080NT lethal 5%, TDP1 cell CPT -2%, DT40 TDP1 no CPT 24% and HepG2 tox-1 1%.

Bioassay records as filed in PubChem BioAssay.
